Each structure is given as a SMILES string.

In PubChem BioAssay one finds activity data, which are given here for 40 compounds.

Tumor necrosis factor receptor superfamily member 10B (Homo sapiens), sequence (O14763 whole entry, looked up): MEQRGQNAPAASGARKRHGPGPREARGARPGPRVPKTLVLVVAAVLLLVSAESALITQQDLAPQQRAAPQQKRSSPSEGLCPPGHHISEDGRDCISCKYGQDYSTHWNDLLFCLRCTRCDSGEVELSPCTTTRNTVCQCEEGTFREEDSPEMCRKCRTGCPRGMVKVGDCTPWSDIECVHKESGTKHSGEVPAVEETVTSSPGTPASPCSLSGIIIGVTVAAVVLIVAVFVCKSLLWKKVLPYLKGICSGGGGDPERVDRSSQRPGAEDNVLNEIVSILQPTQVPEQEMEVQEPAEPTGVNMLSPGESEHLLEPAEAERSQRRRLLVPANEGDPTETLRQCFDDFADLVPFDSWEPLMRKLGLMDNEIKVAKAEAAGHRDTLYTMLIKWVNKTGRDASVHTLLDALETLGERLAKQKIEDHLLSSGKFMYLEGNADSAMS

This assay concerns the target Tumor necrosis factor receptor superfamily member 10B (Homo sapiens) (UniProt O14763). Kind of assay: caspase-8 TRAIL sensitization, hit retest, confirmation, cell-based, NB7+caspase-8, with/without TRAIL, luminescence panel (AID 651596). Particulars: NB7 neuroblastoma + caspase-8, TRAIL sensitization, luminescence viability, with TRAIL, mean of runs, at 10 µM, stronger effect = higher value; in the data active means activity above about 50%; inactive means the rest.
As to `Cc1cccc(-c2nc3cc(NC(=O)C4CCCO4)ccc3o2)c1` (stereo not given), the activity amounted to 66.7%.

As to `COc1ccc(-c2cc3nc[nH]c(=O)c3s2)cc1`, the activity came out at 61.5%.

Turning to `Cc1ccc(Cl)cc1N1CCN(C(=O)c2noc(C)c2[N+](=O)[O-])CC1`, the activity turned out to be 99.3%.

For the compound `Cc1cc(NC(=O)c2ccc3c(c2)OCO3)no1`, the activity worked out at 46.2%.

Regarding `CCc1ccc(Nc2n[n+](-c3ccccc3)c(-c3ccc(N(CC)CC)cc3)s2)cc1`, the activity worked out at 45.2%.

For `CCn1cc(/C=C/C(=O)c2ccc(O)cc2)c(C)n1`, the activity is 63.8%.

As to `CCOc1cc(C(=O)O/N=C(\N)c2ccccn2)cc(OCC)c1OCC`, the activity stood at 91.1%.

Regarding `CNC[C@H](Cc1ccccc1)NC[C@@H](Cc1cccc2ccccc12)NCCc1ccc(C)cc1`, the activity was 95.4%.

For the compound `Cc1ccccc1C(=O)O/N=C(\N)Cc1cccs1`, the activity was found to be 98%.

Turning to `Nc1nc(Nc2ccc(Cl)cc2)nc2ccccc12`, the activity is 84.4%.

With `CCOc1ccc(NC(=O)Nc2cccnc2)cc1`, the activity is 55.2%.

In the case of `Cc1cc(NC(=O)c2ccc(S(=O)(=O)N3CCCC3)cc2)nc2c1c(=O)oc1ccccc12`, the activity came out at 69.5%.

Consider `Cc1nc(=S)c2c([nH]1)-c1ccccc1CC21CCCCC1`, for which the activity is 92%.

For the compound `C#Cc1ccc(NC(=O)C2(C)CCN2C(=O)Cc2ccc(-c3ccccc3)cc2)cc1` (stereo not given), the activity amounted to 94.4%.

As to `COc1ccc(OCC(=O)N/N=C(\C)c2cc3ccccc3o2)cc1`, the activity was 62.8%.

With `Cc1ccc(C)c(NC(=S)NC(NC(=O)Cc2cccc3ccccc23)C(Cl)(Cl)Cl)c1` (stereo not given), the activity amounted to 82.6%.

In the case of `CC(=O)n1cc(N(C(=O)CCl)c2ccccc2)c2ccccc21`, the activity is 99.6%.

For the compound `Cc1ccc(Cn2ccsc2=NC(=O)CCl)cc1`, the activity stood at 99.2%.

In the case of `Cc1cccc(/C(N)=N/OC(=O)c2cccc3ccccc23)c1`, the activity came to 89.5%.

On to `CCCCn1c(SCC(=O)Nc2nnc(CC)s2)nc2c1c(=O)n(C)c(=O)n2C`, for which the activity worked out at 68%.

As to `CCOC(=O)C1=CCN(S(=O)(=O)c2ccccc2Cl)C1c1cccc(F)c1` (stereo not given), the activity was -2.9%.

For the compound `CC(C)c1nnc(NC(=O)c2nc(S(=O)(=O)Cc3ccc(F)cc3)ncc2Cl)s1`, the activity amounted to 72.9%.

Consider `CC1=NN(c2nc(N)nc(/C(C#N)=C/c3ccc([N+](=O)[O-])o3)n2)C(C)(C)C1`, for which the activity came to 58.1%.

For the compound `C=CCN1C=CC(=C/C=C(/C#N)C(=O)OCC)C=C1`, the activity worked out at 50.2%.

On to `CC1CCCN(c2ncnc3c2cnn3-c2ccccc2)C1` (stereo not given), for which the activity is 86.1%.

With `CN(C)c1ccc(C=Nc2ccccc2C(N)=O)cc1`, the activity stood at 85.3%.

Consider `COc1ccc2c(=O)c(-c3nc(C)cs3)coc2c1`, for which the activity turned out to be 69.9%.

Turning to `N#Cc1ccc(NC(=O)Nc2ccc(Cl)cc2)cc1`, the activity worked out at 81%.

On to `O=C(CCl)N(c1ccccc1)c1c[nH]c2ccccc12`, for which the activity came out at 99.5%.

`O=C(Nc1ccc2nc(-c3ccco3)[nH]c2c1)c1cccs1`: the activity came out at 72.4%.

Consider `c1cncc(-c2nc3cc4ccccc4cc3[nH]2)c1`, for which the activity was determined as 66.7%.

`CCc1n[n+](CC(=O)c2ccccc2)c(N)s1`: the activity worked out at 44.6%.

On to `CCOC(=O)N1CCN(C(=O)c2ccc(Cn3c(=S)[nH]c4ccc(Br)cc4c3=O)cc2)CC1`, for which the activity worked out at 73.5%.

As to `O=C(/C=C/c1ccc(Cl)cc1Cl)N1CCc2ccccc21`, the activity stood at 47.9%.

Regarding `Cc1ccc2nc(NC(=O)c3ccc(-c4nc5ccccc5s4)s3)sc2c1`, the activity turned out to be 56.8%.

On to `COc1cccc(CSc2nc3ccncc3[nH]2)c1`, for which the activity was determined as 87.7%.

For `O=C(NCc1cc(C(F)(F)F)ccc1Cl)c1cccc2c1C(=O)c1ccc(N3CCC(N4CCCCC4)CC3)cc1S2(=O)=O`, the activity worked out at 93%.

In the case of `CCOC(=O)C1=C(C)OC(=Cc2ccc(OC)cc2)C1=O`, the activity worked out at 70.6%.

With `CCc1ccc(C(=O)Nc2nnn(CC)n2)cc1`, the activity worked out at 73.6%.

Turning to `Nc1nc(CCl)nc(Nc2ccc3ccccc3c2)n1`, the activity was 99.1%.
